# The whole screen tested about 370,000 compounds, of which about 4,700 (1.3%) were called active. For the sample, actives were picked, then their nearest neighbours and some compounds at random. Unmarked numbers belong to inactive results.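 Rule for the calls: active = inhibition above the plate cutoff, the mean of all test compounds on that plate plus 3 SD (cut at about 35% in these data); inactive = the rest.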
# Test: binders of r(CAG) RNA repeats, primary screen, biochemical, fluorescence (AID 651821);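 note: 0% = DMSO alone and 100% = 100 µM mitoxantrone as full dye displacement; higher means more dye released from RNA so lower well fluorescence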
# Conditions: r(CAG) RNA repeat, TO-PRO-1 dye displacement fluorescence; at 3 µM; active compounds read high
row,Compound,inhibition
1,Cc1ccc(-c2nnc(SCC(=O)N/N=C/c3cccs3)n2-c2ccc(C)cc2)cc1,2.97%
2,CCOC(=O)[C@]12CCCC3=C1N(CCC3)C(=O)[C@@H](CC(=O)NCC13CC4CC(CC(C4)C1)C3)C2,-1.58%
3,N#Cc1ccccc1OC[C@@H](O)CN1CCC(C(O)(c2ccccc2)c2ccccc2)CC1,2.31%
4,COCCNC(=O)Nc1ccc2nc(-c3ccco3)c(-c3ccco3)nc2c1,69.7% (active)
5,O=C(C1=C(O)C(=O)N(c2ncccn2)C1c1cccs1)c1ccco1 (stereo unspecified),-0.3%
6,COCc1nnc(NC(=O)CS(=O)(=O)Cc2ccccc2)s1,4.38%
7,CCOC(=O)c1oc2c(CN3CCN(C)CC3)c(O)ccc2c(=O)c1-c1ccc(Br)cc1,-3.79%
8,C/C(=N\NC(=O)c1ccc(NS(=O)(=O)c2cccs2)cc1)c1ccc2ccccc2c1,19.2%
9,O=C(CN1CCN(c2ncc(C(F)(F)F)cc2Cl)CC1)Nc1ccc2c(c1)OCO2,-4.82%
10,COCCCNC(=O)C[C@H]1C[C@@]2(C(=O)OC)C(=C[C@H](C(C)(C)C)O[C@@H]2C)N(Cc2ccc3c(c2)OCO3)C1=O,-0.27%
11,CCCOc1ccc(Oc2c(Cl)cnn(Cc3cccc4ccccc34)c2=O)cc1,6.74%
12,CSc1nsc(SCC(=O)Nc2cc(C(=O)O)ccc2C)n1,7.69%
13,CCCS(=O)(=O)Nc1c(C(=O)O)[nH]c2ccccc12,0.99%
14,Cc1cc(NC(=O)COC(=O)/C=C/c2ccc(C)o2)no1,-0.62%
15,O=C(O)/C(=C/c1cccnc1)NC(=O)c1ccccc1,1.01%
16,CCCC[C@H](C(=O)N(CC)c1ccccc1)[C@@H](O)c1ccc2ccccc2c1,4.92%
17,COc1ccc(NC(=O)CC2COc3ccccc3O2)c(OC)c1 (stereo unspecified),-0.79%
18,COc1ccc(-c2cc(-c3nnc(SCc4ccc([N+](=O)[O-])cc4)n3N)[nH]n2)cc1,9.69%
19,Cc1ccc2nc(-c3ccc(CN4CCC(n5cc(-c6ccccc6)[nH]c5=O)CC4)cc3)c(-c3ccccc3)nc2c1,9.33%
20,COC(=O)[C@]12C[C@H](CC(=O)NCCc3ccccc3OC)C(=O)N(Cc3ccco3)C1=C[C@H](C(C)C)O[C@@H]2C1CC1,3.46%
21,CCOc1ncccc1C(=O)Nc1ccc(S(=O)(=O)Nc2nc(C)cc(C)n2)cc1,16.8%
22,COP(=O)(O)CNC(=O)OCc1ccccc1,3.7%

row,Compound,inhibition
1,CCOc1ccc(Br)cc1S(=O)(=O)Nc1ccc(S(=O)(=O)Nc2cc(C)on2)cc1,14.9%
2,COc1ccc(Cl)cc1C=CC=Nc1ccc(S(N)(=O)=O)cc1,14.6%
3,Nc1cccc(-c2cc(-c3ccccc3)nc(-c3cccc(N)c3)n2)c1,35.3% (active)
4,COC(=O)[C@]12C[C@H](CC(=O)N3CCOCC3)C(=O)N(Cc3ccc(Cl)cc3Cl)C1=C[C@H](C(C)C)O[C@@H]2C1CC1,4.69%
5,O=C(O)c1ccc(NC(=O)c2ccc(COc3ccc(Cl)cc3)o2)cc1,22.1%
6,COC(=O)[C@]1(Cc2ccccc2)NC=C(C(=O)c2ccccc2)[C@@H]1c1cccc(OC)c1,4.57%
7,Cc1ccc(S(=O)(=O)NC(=O)COc2ccccc2C)cc1,1.07%
8,Cc1ccc(OCC(=O)Nc2ccc(C(=O)O)cc2NC(=O)COc2ccc(C)c(C)c2)cc1C,19.4%
9,COc1ccc(C(CNC(=O)c2cccc(S(=O)(=O)Nc3ccccc3Cl)c2)N2CCOCC2)cc1 (stereo unspecified),46.8% (active)
10,CCN(CC(=O)Nc1cc(Cl)ccc1C)C(=O)Cn1c(=O)cnc2ccccc21,-5.99%
11,COC(=O)C1=C(C)N(Cc2ccccc2C(F)(F)F)C(=NCc2ccc(C(F)(F)F)cc2)NC1c1ccc(F)cc1 (stereo unspecified),1.68%
12,c1ccc(Cc2c(-c3ccco3)nc3c4ccccc4ccn23)cc1,13.8%
13,COc1ccc(N(CC(=O)Nc2ccc(C)cc2C)S(=O)(=O)c2ccccc2[N+](=O)[O-])c(OC)c1,7.1%
14,COc1cc(C2CC(=O)N3CN(Cc4ccccc4)CSC3=C2C#N)ccc1OCc1ccccc1 (stereo unspecified),51.3% (active)
15,CC1CCCN(S(=O)(=O)c2ccc(C(=O)Nc3nnc(-c4ccncc4)o3)cc2)C1 (stereo unspecified),35% (active)
16,COc1ccc(S(=O)(=O)NC(=O)C2(C)CCN2C(=O)c2ccccc2CCc2ccccc2)cc1 (stereo unspecified),43.4% (active)
17,COC(=O)C(Cc1c[nH]c2ccccc12)NC(=O)CCNC(=O)c1ccco1 (stereo unspecified),2%
18,CC(NCC(=O)Nc1cc(Cl)cc(Cl)c1)c1ccccc1 (stereo unspecified),-5.58%
19,NS(=O)(=O)c1ccc(NC2=CC(c3ccc(F)cc3)N(c3ccc(S(N)(=O)=O)cc3)C2=O)cc1 (stereo unspecified),45.7% (active)
20,COc1ccccc1C(=O)Nn1cnnc1,-5.43%
21,Cc1cc(C)c(C#N)c(SCc2[nH]nc3c2C(c2ccccc2)C(C#N)=C(N)O3)n1 (stereo unspecified),38.2% (active)
22,COc1ccc(C(C(=O)Nc2c(C)cccc2C)N2CCN(c3ccc(C)cc3)CC2)cc1 (stereo unspecified),1.38%

row,Compound,inhibition
1,CC1=C(C(=O)Nc2cc(C)ccn2)C(c2cnn(C)c2)C2=C(CC(c3ccccc3)CC2=O)N1 (stereo unspecified),-6.66%
2,O=C(C(=O)N1CCC(CNS(=O)(=O)Cc2ccccc2)CC1)c1cc2ccccc2o1,3.81%
3,CC1(OC(=O)C2CCCC2)C(=O)C=C2C=C(c3ccc(C#N)cc3)OC=C2C1=O (stereo unspecified),50.7% (active)
4,O=C(Nc1nnc(-c2ccccc2)o1)c1cc(-c2cccs2)nc2ccccc12,56.2% (active)
5,Cc1ccc(NC(=O)Cc2cccc(F)c2)c(S(=O)(=O)N2CCOCC2)c1,-0.87%
6,CCc1c(C)sc(NC(=O)c2cccs2)c1C(N)=O,5.17%
7,COc1cc(C(=O)Nn2c(CC(C)C)nc3ccccc3c2=O)cc(OC)c1OC,-4.74%
8,O=C1c2ccccc2NC(c2ccccc2O)N1NS(=O)(=O)c1ccccc1 (stereo unspecified),2.81%
9,Cc1c(NC(=O)Nc2cccc([N+](=O)[O-])c2)c(=O)n(-c2ccccc2)n1C,-1.07%
10,O=C(NCc1ccco1)C1CCCN(S(=O)(=O)c2ccc(Cl)s2)C1 (stereo unspecified),-0.27%
11,COc1cc(OC)c(C(=O)NNC(=O)c2ccc(NS(=O)(=O)c3cccs3)cc2)cc1OC,8.73%
12,CC1(C(=O)NS(=O)(=O)c2ccccc2)CCN1C(=O)C/C=C/c1ccccc1 (stereo unspecified),7.12%
13,C=CCN(C(=O)[C@@H](CCCC)[C@@H](O)c1ccc(Cl)cc1)c1ccccc1,-0.19%
14,COc1ccc(C(N)c2csc(NC(=O)Nc3cccc(C(F)(F)F)c3)n2)cc1 (stereo unspecified),49.1% (active)
15,O=C(OC12CCCN(C1)/C(=C/c1cccnc1)C2)C1CCCC1 (stereo unspecified),-0.17%
16,COc1ccc(CCNC(=O)CN2CCC(n3nnc4cc(F)ccc43)CC2)cc1OC,-9.88%
17,CC(C)(C)c1ccc(S(=O)(=O)NCC2CCN(C(=O)C(=O)c3cc4ccccc4o3)CC2)cc1,9.84%
18,Cc1cccc(NC(=O)C[C@H]2CC[C@H]3[C@@H](COc4ccc(NC(=O)Nc5ccccc5)cc4C(=O)N3C)O2)c1,10.2%
19,C/C(=N/NC(=O)c1cc(Cl)ccc1O)C12CC3CC(CC(C3)C1)C2,14.9%
20,CCn1cc(C(=O)N2CCN(C3CCCCC3)CC2)c2cc(OC)c(OC)cc2c1=O,-10.2%
21,Cc1oc2cc([N+](=O)[O-])c(O)c([N+](=O)[O-])c2c1C(=O)c1ccc(Br)cc1,67.6% (active)
22,CC(=O)c1cc(-c2ccc3ccccc3c2)c(=O)n2c1CCC2,5.03%

row,Compound,inhibition
1,Cc1ccc2nc(CN(C)C(=O)[C@@H](Cc3ccccc3)NC(=O)[C@H]3O[C@@H](n4ccc(=O)[nH]c4=O)[C@H](O)[C@@H]3O)[nH]c2c1,0.21%
2,CCC(C)[C@@H](C(=O)OC)N(CCc1cn(Cc2ccccc2)nn1)S(=O)(=O)c1ccccc1Br (stereo partly specified),2.88%
3,C=C(C)CNC(=S)Nc1ccc(S(=O)(=O)Nc2cnc3ccccc3n2)cc1,19.2%
4,COc1cc(SC#N)ccc1N=Cc1c(C)[nH]n(-c2ccc(C)cc2)c1=O,6.39%
5,O=C(CNS(=O)(=O)c1ccccc1F)N1CCN(c2ccccn2)CC1,-0.14%
6,C[C@@H](CN1C2=NC[C@@H](Cc3ccccc3)N2C[C@H]1Cc1ccc(O)cc1)NC(=O)CCC1CCCCC1,10.8%
7,CC(=O)Nc1ccc(-c2csc(NC(=O)Nc3ccccc3)n2)cc1,53.7% (active)
8,COc1ccc(Cl)cc1C=CC=NNC(=O)c1ccncc1,1.27%
9,CC[C@H](NC(=O)[C@H](Cc1ccccc1)NC(=O)[C@H]1O[C@@H](n2cnc3c(=O)[nH]c(N)nc32)[C@H](O)[C@@H]1O)c1ccccc1,14.3%
10,COc1ccc(C(=O)OCCN(C)C2CN(Cc3cn(Cc4cccc(C)c4)nn3)S(=O)(=O)C2)cc1OC (stereo unspecified),0.03%
11,COc1cc(C2C(C(=O)c3ccco3)=C(O)C(=O)N2c2cc(C)on2)ccc1OCc1ccccc1 (stereo unspecified),10.3%
12,COc1cc(C(=O)Nn2c(O)c(C3=c4ccccc4=NC3=O)sc2=S)ccc1O,50.1% (active)
13,Cc1cc(Br)cn2c(Cc3ccccc3C(F)(F)F)c(-c3ccc(Cl)cc3)nc12,11.8%
14,O=C(NCC1(N2CCCCC2)CCCCC1)c1cccc(S(=O)(=O)Nc2ccccc2Cl)c1,16.6%
15,COc1ccc(-c2nc3ccc(Br)cn3c2Cc2ccc(C)cc2)cc1OC,40.1% (active)
16,Cc1ccccc1NC(=O)Cn1nnc(-c2ccccc2F)n1,0.27%
17,Cc1cc(C)cc(Oc2c(C(F)(F)F)oc3cc(OCC(=O)O)ccc3c2=O)c1,44.4% (active)
18,COc1ccc(C(C)(NC(C)=O)c2nc(-c3ccc(S(C)(=O)=O)cc3)cs2)cc1 (stereo unspecified),-0.32%
19,O=C(CSc1nc2sc3c(c2c(=O)n1-c1ccccc1)CCCC3)NN=Cc1ccc(OCc2ccccc2)cc1,7.65%
20,COC(=O)C1=C(C)NC(=S)NC1c1ccc(OC)cc1 (stereo unspecified),1.6%
